The target of assay [1] is Lysosomal acid glucosylceramidase (Homo sapiens) (UniProt P04062). The assay can be described thus: Glucocerebrosidase-p2 (AID 348; in the data active = potency below about 10 µM; note: potency is the fitted concentration of half-maximal effect). As to conditions: purified GBA, blue fluorogenic substrate, 40 min. The essentials:
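Compounds titrated from 0.6 nM upwards against 0.2 nM enzyme in pH 5.9 citric acid/KH2PO4, taurocholate, tween-20; blue fluorogenic substrate 80 uM, 40 min room temperature, stopped and read Ex 365/Em 440 for AC50.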

Assay [2] in a line: AP1 Signaling Pathway (AID 357; active = well fitted curve in either direction with a large enough effect, not every such curve was filed as active;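 note: ME-180 reporter cells stimulated with EGF at its EC50 level; % is set by controls: 0 for no effect and ±100 for the full control effect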). To be noted: ME-180 AP-1-bla reporter, EGF-induced, beta-lactamase ratio, 5 h; at 7.69 µM (top of the series) unless noted. The essentials: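 In this screen, ME-180 cells in Opti-MEM with 0.5% dialyzed FBS received EC50 EGF and compound titrations for 5 h. AP-1 reporter beta-lactamase was detected via CCF4 ratio, giving AC50 for positive and negative modulators.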

Assay [3] deals with Cytochrome P450 1A2 (Homo sapiens) (UniProt P05177). The assay can be described thus: p450-cyp1a2 (AID 410; calls by dose curve; note: potency is the fitted concentration of half-maximal effect). To be noted: recombinant CYP1A2, luciferin-ME demethylation, luminescence; series mostly up to 57 µM. In outline:
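Inhibition was calculated relative to 57 uM furafylline (full inhibition). The reaction used human CYP1A2 at 20nM with Luciferin-ME at its Km, 100uM, driven by an NADPH-regenerating system for 60 min at room temperature.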

Assay [4] is described as follows: NFAT Signaling Pathway (AID 444; active = well fitted curve in either direction with a large enough effect, not every such curve was filed as active;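 note: carbachol stimulus at about its EC50 of 1 µM final; % is set by controls: 0 for no effect and ±100 for the full control effect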). As to conditions: Jurkat NFAT-bla M1, carbachol, beta-lactamase ratio, 5 h; at 7.69 µM (top of the series) unless noted. In outline:
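Jurkat cells carrying an NFAT-driven β-lactamase reporter and co-transfected muscarinic M1 receptor were treated with compound plus carbachol (1 uM final, an EC50 level) for 5 h at 37 °C. CCF4 loading followed for 1 h at RT; 460/530 nm ratio gave %activity.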

The nature of assay [5]: Stat Signaling Pathway (AID 446; active = well fitted curve in either direction with a large enough effect, not every such curve was filed as active;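 note: ME-180 cervical cancer cells given 40 pM IL-6 alongside compound; SIE-controlled beta-lactamase reporter measured as 460/530 nm FRET emission ratio; % is set by controls: 0 for no effect and ±100 for the full control effect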). To be noted: ME-180 SIE beta-lactamase reporter, IL-6 stimulated, 5 h; at 7.69 µM (top of the series) unless noted. In outline: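 ME-180 cells carrying a SIE-driven beta-lactamase reporter are stimulated with 40 pM IL-6 for 5 h at 37C in the presence of compound. The 460/530 nm FRET substrate ratio is read after 2.5 h at RT. Data are normalised to 300 pM IL-6 and to 125 nM JAK inhibitor controls.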

Assay [6] has as its target Glucocorticoid receptor (Homo sapiens) (UniProt P04150). Kind of assay: GR-GFP Redistribution (AID 450;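 active = compounds whose dose series gives a full or clear partial fitted curve of increased nuclear translocation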; note: potency is the fitted concentration of half-maximal effect). To be noted: U2OS GR-GFP nuclear translocation, laser cytometry, 2 h.
For assay [7] the target is unchanged. The assay can be described thus: GR-EFC Redistribution (AID 451; calls by dose curve; note: potency is the fitted concentration of half-maximal effect). To be noted: CHO-K1 GR-EFC translocation, beta-gal luminescence, 2 h. The essentials: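 CHO-K1 cells stably expressing nuclear-localized β-gal enzyme acceptor and GR fused C-terminally to the enzyme donor fragment; ligand-driven nuclear translocation restores β-gal by complementation. Compounds titrated up to 46 uM final, 2 h at 37 °C; luminescence read.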

In assay [8] the target is Mitogen-activated protein kinase 10 (Mus musculus) (UniProt Q61831). Kind of assay: JNK3 AlphaScreen Assay (AID 530; active = well fitted curve in either direction with a large enough effect, not every such curve was filed as active;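 note: kinase came from lysate of stimulated human HepG2 cells; signal reports phosphorylation of biotinylated GST-cJun 1-79 at Ser73 with 10 µM ATP; % is set by controls: 0 for no effect and ±100 for the full control effect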). To be noted: JNK3 lysate, c-Jun phosphorylation; series mostly up to 57.1 µM. In outline:
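JNK3 came from HepG2 lysates pre-activated with IL-1beta and TNF-alpha and phosphorylated biotinylated GST-cJun (1-79) at 10 uM ATP, pH 7.6, room temperature. Compounds were titrated. AlphaScreen signal used anti-phospho-cJun (Ser73) antibody.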

Assay [9] addresses Dual specificity protein kinase CLK4 (Homo sapiens) (UniProt Q9HAZ1). The assay can be described thus: qHTS Assay for Inhibitors of CDC-like Kinase 4 (Kinase-Glo Assay) (AID 1770). Note: nearly all actives have a fitted effect of over 65% in size. Note: potency is the fitted concentration of half-maximal effect. To be noted: recombinant Clk4, Kinase-Glo ATP depletion luminescence; series mostly up to 66.7 µM. The essentials: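 Substrate mix (RS peptide 100 uM, ATP 1 uM) dispensed, compound pinned in, then Clk4 added to 25 nM final. Incubated 4.5 h at RT; Kinase-Glo reagent added, luminescence read after 5 min.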
A general note: In qHTS, concentration-response curves come from the screen itself.

The target is the same in assay [10]. The assay can be described thus: qHTS Assay for Inhibitors of CDC-like Kinase 4 (ADP-Glo Assay) (AID 1771). Note: nearly all actives have a fitted effect of over 70% in size. Note: potency is the fitted concentration of half-maximal effect. To be noted: recombinant CLK4, ADP-Glo luminescence; series mostly up to 80 µM. In outline: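 Kinase reaction: Clk4 at 25 nM, RS repeat peptide substrate at 100 uM, ATP at 1 uM, 1 hr, room temperature. Product ADP detected as luciferase signal via ADP-Glo.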

For assay [11] the target is unchanged. Kind of assay: qHTS Assay for Inhibitors of CDC-like Kinase 4 (ADP-FP Assay) (AID 1795). Note: nearly all actives have a fitted effect of over 60% in size. Note: potency is the fitted concentration of half-maximal effect. To be noted: Transcreener ADP fluorescence polarization; series mostly up to 50 µM. The essentials: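 Clk4 6.25 nM; RS peptide 100 uM; ATP 1 uM; 25 mM Tris pH 7.5, 10 mM MgCl2; 1 h reaction. ADP detected via antibody/orange tracer FP displacement; TG003 positive control.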

In assay [12] the target is Ubiquitin carboxyl-terminal hydrolase 1 (Homo sapiens) (UniProt O94782). Kind of assay: Inhibitors of USP1/UAF1: Pilot qHTS (AID 504865).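 Note: rhodamine fluorescence freed from ubiquitin-rhodamine substrate followed over time; top concentration of the series differs between compounds; % is set by controls: 0 for no effect and ±100 for the full control effect; nearly all actives have a fitted effect of over 35% in size.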 As to conditions: purified USP1/UAF1, Ub-rhodamine cleavage fluorescence; series mostly up to 54.9 µM. In outline: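 In 50mM HEPES pH 7.8 containing 0.5mM EDTA, 1mM TCEP, 0.1 mg/ml BSA and 0.01% Tween-20, 1nM USP1/UAF1 is exposed to compound for 15 min, then Ub-Rho (150nM final) is added and fluorescence is read over time.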
Sequence of Ubiquitin carboxyl-terminal hydrolase 1 (Homo sapiens) (O94782 whole entry, looked up): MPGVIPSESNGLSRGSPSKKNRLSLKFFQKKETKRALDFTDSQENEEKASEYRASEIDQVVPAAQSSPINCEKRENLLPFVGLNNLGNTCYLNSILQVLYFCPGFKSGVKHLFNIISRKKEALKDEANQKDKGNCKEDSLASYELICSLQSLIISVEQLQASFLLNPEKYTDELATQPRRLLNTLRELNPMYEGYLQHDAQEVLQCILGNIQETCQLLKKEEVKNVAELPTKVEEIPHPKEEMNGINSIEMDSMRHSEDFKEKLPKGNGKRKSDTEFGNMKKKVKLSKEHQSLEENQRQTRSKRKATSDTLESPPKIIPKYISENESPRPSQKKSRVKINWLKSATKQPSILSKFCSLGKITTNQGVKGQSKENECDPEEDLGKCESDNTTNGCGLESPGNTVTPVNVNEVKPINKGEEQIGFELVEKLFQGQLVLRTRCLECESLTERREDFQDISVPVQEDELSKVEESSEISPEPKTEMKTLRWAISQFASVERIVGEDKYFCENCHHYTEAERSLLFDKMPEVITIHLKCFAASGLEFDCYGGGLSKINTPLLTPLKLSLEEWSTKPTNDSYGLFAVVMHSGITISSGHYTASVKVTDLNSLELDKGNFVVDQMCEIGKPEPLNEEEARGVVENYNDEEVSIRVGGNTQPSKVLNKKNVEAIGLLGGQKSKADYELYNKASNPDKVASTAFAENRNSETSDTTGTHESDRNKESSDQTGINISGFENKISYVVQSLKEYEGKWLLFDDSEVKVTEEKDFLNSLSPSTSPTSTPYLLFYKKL

The nature of assay [13]: Primary qHTS for small molecule stabilizers of the endoplasmic reticulum resident proteome: Secreted ER Calcium Modulated Protein (SERCaMP) assay (AID 1508630). Note: % is set by controls: 0 for no effect and ±100 for the full control effect. As to conditions: SH-SY5Y GLuc-SERCaMP (Gaussia luciferase released on ER calcium loss) secretion, thapsigargin, luminescence; series mostly up to 38.4 µM. In outline:
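GLuc-SERCaMP-expressing SH-SY5Y cells, pretreated 16 h with compound, are challenged with thapsigargin to empty ER calcium stores; after 4 h, coelenterazine is added directly to the medium and luminescence is imaged.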

The target in assay [14] is 3',5'-cyclic-AMP phosphodiesterase 4B (Homo sapiens) (UniProt Q07343). Kind of assay: qHTS Assay for Inhibitors of PDE-IV (AID 607; active = well fitted activation curve with a large enough effect in the main read-out, with a control signal flat, not every such curve was filed as active; note: % of control where 0% means no effect). As to conditions: HEK293 ACTOne CNG channel cells, membrane potential fluorescence; series mostly up to 22.9 µM. The essentials: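 HEK293 ACTOne cells with CNG channel (1000/well), endogenous PDE4; membrane potential dye, compounds up to 22.9 uM final. Fluorescence Ex 535/Em 590; RO 20-1724 (100 uM final) as reference.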
Sequence of 3',5'-cyclic-AMP phosphodiesterase 4B (Homo sapiens) (Q07343 whole entry, looked up): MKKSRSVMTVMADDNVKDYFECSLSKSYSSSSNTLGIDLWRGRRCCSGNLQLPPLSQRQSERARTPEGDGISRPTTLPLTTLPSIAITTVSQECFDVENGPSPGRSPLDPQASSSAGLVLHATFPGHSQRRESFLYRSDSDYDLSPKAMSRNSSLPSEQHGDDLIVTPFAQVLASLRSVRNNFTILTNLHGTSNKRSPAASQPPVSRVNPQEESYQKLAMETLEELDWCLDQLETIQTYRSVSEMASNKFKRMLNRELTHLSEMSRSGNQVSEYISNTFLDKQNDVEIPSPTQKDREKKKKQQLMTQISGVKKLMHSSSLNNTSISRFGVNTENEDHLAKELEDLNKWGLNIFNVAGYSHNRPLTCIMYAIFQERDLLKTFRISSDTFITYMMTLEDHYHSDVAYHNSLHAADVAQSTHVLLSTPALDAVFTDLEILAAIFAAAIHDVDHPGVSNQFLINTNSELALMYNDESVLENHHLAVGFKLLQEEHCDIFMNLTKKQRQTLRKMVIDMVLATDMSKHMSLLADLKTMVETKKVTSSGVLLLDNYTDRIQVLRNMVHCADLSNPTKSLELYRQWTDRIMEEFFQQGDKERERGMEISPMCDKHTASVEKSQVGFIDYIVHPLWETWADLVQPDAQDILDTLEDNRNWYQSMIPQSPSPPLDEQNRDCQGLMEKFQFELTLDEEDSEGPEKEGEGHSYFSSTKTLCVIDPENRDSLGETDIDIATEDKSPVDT

Assay [15] deals with Cytochrome P450 3A4 (Homo sapiens) (UniProt P08684). The assay can be described thus: qHTS Assay for Activators of Cytochrome P450 3A4 (AID 885). Note: nearly all actives have a fitted effect of over 65% in size. To be noted: recombinant CYP3A4, Luciferin-PPXE luminescence, 60 min; series mostly up to 57.1 µM. The essentials:
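Human CYP3A4 (20 nM) with Luciferin-PPXE at 25 uM (its KM) in 200 mM KPO4; 10 min compound preincubation, then NADPH regeneration and 60 min reaction at RT. Luciferin read by luminescence; normalized to 57 uM ketoconazole full inhibition.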

Assay [16] concerns the target Rap guanine nucleotide exchange factor 3 (Homo sapiens) (UniProt O95398). Kind of assay: Confirmatory qHTS for agonist of cAMP-regulated guanine nucleotide exchange factor 3 (EPAC1) (AID 1645881).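 Note: EPAC1 catalysed release of BODIPY-GDP from Rap1B seen as fluorescence loss; 100% = effect of cAMP agonist control; nearly all actives have a fitted effect of over 75% in size.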 To be noted: EPAC1 Rap1B BODIPY-GDP exchange fluorescence; series mostly up to 154 µM.
Assay [17] deals with Rap guanine nucleotide exchange factor 4 (Homo sapiens) (UniProt Q8WZA2). Kind of assay: Confirmatory qHTS for agonist of cAMP-regulated guanine nucleotide exchange factor 4 (EPAC2) (AID 1645884).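 Note: nucleotide exchange releases bodipy-GDP from Rap1 and this lowers its fluorescence; % is set by controls: 0 for no effect and ±100 for the full control effect; nearly all actives have a fitted effect of over 65% in size.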 As to conditions: EPAC2 GEF activity, Rap1B-BODIPY-GDP fluorescence; series mostly up to 154 µM.
In assay [18] the target is Cytochrome P450 2C9 (Homo sapiens) (UniProt P11712). Kind of assay: qHTS Assay for Inhibitors and Substrates of Cytochrome P450 2C9 (AID 883). Note: potency is the fitted concentration of half-maximal effect; nearly all actives have a fitted effect of over 60% in size. As to conditions: recombinant CYP2C9, luciferin-H luminescence, 60 min; series mostly up to 57.1 µM. In outline:
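CYP2C9 deoxyluciferin hydroxylation, 37C, 60 min with NADPH regeneration; 10nM enzyme, 100uM Luciferin-H (KM). Glo detection reagent stopped reaction; luminescence normalized to sulphaphenazole (57uM) full inhibition.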

The target of assay [19] is Cytochrome P450 3A4 (Homo sapiens) (UniProt P08684). Kind of assay: qHTS Assay for Inhibitors and Substrates of Cytochrome P450 3A4 (AID 884). Note: % is set by controls: 0 for no effect and ±100 for the full control effect; nearly all actives have a fitted effect of over 50% in size. To be noted: recombinant CYP3A4, Luciferin-PPXE luminescence; series mostly up to 57.1 µM. In outline: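 20 nM human CYP3A4 with 25 uM Luciferin-PPXE (at KM) in 200 mM KPO4, preincubated 10 min with compound; NADPH regeneration started a 60 min RT reaction. Luciferin detected by luminescence, normalized to 57 uM ketoconazole as full inhibition.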
Sequence of Cytochrome P450 3A4 (Homo sapiens) (P08684 whole entry, looked up): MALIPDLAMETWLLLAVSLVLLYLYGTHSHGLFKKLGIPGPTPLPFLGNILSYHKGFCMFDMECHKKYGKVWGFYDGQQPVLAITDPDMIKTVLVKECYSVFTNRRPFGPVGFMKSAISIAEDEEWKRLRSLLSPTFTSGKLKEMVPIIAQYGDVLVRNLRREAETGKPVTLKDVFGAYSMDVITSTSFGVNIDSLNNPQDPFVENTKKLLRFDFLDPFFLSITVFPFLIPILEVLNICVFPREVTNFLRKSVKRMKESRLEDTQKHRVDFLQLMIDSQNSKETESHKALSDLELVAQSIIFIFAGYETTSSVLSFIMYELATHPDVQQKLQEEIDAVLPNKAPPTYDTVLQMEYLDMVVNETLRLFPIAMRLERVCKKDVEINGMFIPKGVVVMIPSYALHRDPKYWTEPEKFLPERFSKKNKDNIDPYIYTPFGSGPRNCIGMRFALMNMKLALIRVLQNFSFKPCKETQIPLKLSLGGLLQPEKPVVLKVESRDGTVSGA

Assay [20] has as its target Cytochrome P450 2C19 (Homo sapiens) (UniProt P33261). The assay can be described thus: qHTS Assay for Inhibitors and Substrates of Cytochrome P450 2C19 (AID 899). Note: potency is the fitted concentration of half-maximal effect; nearly all actives have a fitted effect of over 60% in size. To be noted: recombinant CYP2C19, luciferin-H EGE luminescence; series mostly up to 57.1 µM. In outline:
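In 50mM KPO4, the reaction held 5nM enzyme and KM-level (10uM) Luciferin-H EGE; it ran 60 min at 37C after NADPH regeneration and a 10 min compound preincubation. Luminescence values were scaled to 57uM ketoconazole as complete inhibition.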

Unmarked numbers belong to inactive results. Inconclusive results are not listed. Active and inactive are the calls of the source. Unless noted, calls come from the whole dose curve; as a rule, active = well fitted curve in the direction sought with a large enough effect; inconclusive = small, poorly fitted or top-dose-only effect, or another doubt; inactive = no such curve, though single readings can be large; an effect the other way counts as inactive or inconclusive.

Sequence of Dual specificity protein kinase CLK4 (Homo sapiens) (Q9HAZ1 whole entry, looked up): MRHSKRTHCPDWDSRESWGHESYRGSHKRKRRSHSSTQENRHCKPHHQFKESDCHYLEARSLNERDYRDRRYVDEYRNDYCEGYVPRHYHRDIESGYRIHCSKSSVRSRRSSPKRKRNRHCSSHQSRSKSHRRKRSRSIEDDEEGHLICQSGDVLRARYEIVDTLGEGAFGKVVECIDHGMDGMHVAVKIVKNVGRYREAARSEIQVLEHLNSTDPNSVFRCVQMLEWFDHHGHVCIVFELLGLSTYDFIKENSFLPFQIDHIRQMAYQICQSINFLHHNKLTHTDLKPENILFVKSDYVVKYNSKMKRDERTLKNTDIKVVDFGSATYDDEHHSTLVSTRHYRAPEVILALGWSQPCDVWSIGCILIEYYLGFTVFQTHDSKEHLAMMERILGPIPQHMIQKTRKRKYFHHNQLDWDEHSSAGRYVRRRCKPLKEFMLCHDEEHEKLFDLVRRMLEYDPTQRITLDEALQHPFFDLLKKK
Sequence of Lysosomal acid glucosylceramidase (Homo sapiens) (P04062 whole entry, looked up): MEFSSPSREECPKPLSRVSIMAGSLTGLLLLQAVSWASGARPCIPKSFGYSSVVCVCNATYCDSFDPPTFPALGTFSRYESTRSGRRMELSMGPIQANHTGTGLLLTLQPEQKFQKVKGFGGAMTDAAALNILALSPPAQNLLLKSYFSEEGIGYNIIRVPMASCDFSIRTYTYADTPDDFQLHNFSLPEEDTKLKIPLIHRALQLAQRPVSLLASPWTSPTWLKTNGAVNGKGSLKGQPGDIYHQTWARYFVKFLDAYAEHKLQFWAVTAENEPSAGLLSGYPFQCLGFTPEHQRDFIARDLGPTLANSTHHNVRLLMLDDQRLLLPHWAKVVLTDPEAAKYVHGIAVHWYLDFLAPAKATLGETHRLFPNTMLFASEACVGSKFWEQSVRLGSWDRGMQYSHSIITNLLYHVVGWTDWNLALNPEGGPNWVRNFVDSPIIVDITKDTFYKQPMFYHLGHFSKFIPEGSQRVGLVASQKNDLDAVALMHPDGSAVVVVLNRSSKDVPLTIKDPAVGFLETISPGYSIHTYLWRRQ
Sequence of Glucocorticoid receptor (Homo sapiens) (P04150 whole entry, looked up, the tested form may be a part): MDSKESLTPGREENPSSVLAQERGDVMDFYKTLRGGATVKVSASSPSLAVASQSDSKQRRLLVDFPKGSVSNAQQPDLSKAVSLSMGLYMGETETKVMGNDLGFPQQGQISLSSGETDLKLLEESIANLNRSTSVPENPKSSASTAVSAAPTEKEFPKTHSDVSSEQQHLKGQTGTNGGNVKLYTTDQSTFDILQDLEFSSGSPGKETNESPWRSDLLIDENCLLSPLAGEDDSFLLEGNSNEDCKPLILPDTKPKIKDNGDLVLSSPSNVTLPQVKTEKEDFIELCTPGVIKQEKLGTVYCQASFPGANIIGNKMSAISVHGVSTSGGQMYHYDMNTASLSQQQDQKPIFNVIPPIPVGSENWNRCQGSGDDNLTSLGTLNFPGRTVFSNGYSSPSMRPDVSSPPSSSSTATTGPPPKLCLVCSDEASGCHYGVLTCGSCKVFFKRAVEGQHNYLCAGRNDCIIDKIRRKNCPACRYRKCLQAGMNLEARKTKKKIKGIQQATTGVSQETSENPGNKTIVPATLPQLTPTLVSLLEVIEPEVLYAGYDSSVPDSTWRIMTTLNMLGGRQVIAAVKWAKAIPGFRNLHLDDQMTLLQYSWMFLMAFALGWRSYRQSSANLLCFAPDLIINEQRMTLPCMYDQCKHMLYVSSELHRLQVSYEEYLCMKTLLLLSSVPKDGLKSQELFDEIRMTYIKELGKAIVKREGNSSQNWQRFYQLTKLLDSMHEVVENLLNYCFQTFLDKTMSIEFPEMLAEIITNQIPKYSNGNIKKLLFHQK
Sequence of Cytochrome P450 1A2 (Homo sapiens) (P05177 whole entry, looked up): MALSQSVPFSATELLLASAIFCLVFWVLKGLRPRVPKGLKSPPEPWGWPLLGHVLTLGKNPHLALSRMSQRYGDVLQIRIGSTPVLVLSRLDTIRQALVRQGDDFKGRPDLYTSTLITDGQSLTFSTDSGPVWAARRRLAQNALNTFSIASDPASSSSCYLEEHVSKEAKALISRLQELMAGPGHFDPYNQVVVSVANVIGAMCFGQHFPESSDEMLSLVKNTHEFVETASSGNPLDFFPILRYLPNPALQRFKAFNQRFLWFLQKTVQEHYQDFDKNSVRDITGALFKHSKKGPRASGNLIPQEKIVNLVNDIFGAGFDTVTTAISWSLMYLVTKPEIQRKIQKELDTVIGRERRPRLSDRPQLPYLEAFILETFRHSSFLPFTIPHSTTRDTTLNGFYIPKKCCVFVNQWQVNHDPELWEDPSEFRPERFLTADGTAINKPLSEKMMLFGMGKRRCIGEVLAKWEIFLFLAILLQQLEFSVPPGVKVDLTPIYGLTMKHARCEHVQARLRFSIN
Sequence of Cytochrome P450 2C9 (Homo sapiens) (P11712 whole entry, looked up): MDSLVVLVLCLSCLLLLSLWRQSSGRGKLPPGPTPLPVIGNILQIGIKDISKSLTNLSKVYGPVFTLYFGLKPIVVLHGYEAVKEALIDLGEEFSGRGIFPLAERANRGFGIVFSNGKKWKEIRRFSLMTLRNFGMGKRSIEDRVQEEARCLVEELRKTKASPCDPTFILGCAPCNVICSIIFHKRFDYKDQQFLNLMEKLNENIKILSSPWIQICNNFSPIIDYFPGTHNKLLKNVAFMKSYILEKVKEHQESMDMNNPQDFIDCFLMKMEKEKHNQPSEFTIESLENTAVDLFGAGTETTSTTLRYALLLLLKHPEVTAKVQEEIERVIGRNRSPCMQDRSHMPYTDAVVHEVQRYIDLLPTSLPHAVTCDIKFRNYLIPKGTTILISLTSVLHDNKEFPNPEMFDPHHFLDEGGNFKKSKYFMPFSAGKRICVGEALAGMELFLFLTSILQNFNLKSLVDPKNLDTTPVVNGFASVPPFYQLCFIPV

`COc1cccc(Cn2c(=O)c(-c3ccc(Cl)cc3)nc3cnc(OC)nc32)c1`: the Potency in assay [1] is greater than 11.4 µM; in assay [3], 3.98 µM (active); in [6], greater than 9.22 µM; in assay [7] it was greater than 46 µM. The activity change, negative = inhibition in assay [2] is -15.4%; in assay [4], 8.55%. Further, in assay [5], the activity, negative = inhibition was 4.34%. Besides, the Potency result in [8], in assay [9], in assay [10], in assay [11] and in assay [12] was “inactive” throughout. Besides, in assay [13], the outcome was inactive.

As to `CC(=O)NCCNc1nc(-c2ccc(C(=O)N(C)C)cc2)nc2ccccc12`, the results for the Potency in assay [1], in assay [6] and in assay [7] were greater than 11.4 µM, greater than 46 µM and greater than 46 µM, respectively. Moreover, the results for the activity change, negative = inhibition in assay [2] and in assay [4] were 3.64% and 9.74%, respectively. The Potency entry in assay [3], in assay [8], in assay [14], in assay [9], in assay [10] and in [11] was “inactive” each time. Further, in assay [12], the Potency result is “inactive”. Besides, the activity, negative = inhibition in assay [5] is 11.4%. Also, the outcome in [13] was inactive.

As for `COc1ccc(-n2c(=O)c(-c3ccc(F)cc3)nc3cncnc32)cc1`, the Potency in assay [1] is greater than 11.4 µM; in assay [6], greater than 9.22 µM; in assay [7] it was greater than 46 µM. Besides, the values for the activity change, negative = inhibition in assay [2] and in assay [4] were 7.36% and -20%, respectively. The Potency entry in assay [3], in [8], in assay [14], in assay [9], in assay [10] and in [11] was “inactive” each time. Further, in [12], the Potency result is “inactive”. Moreover, the activity, negative = inhibition in assay [5] was 6.09%. In addition, the outcome in [13] was inactive.

Turning to `COc1ccccc1CNc1nc(-c2cccnc2)nc2ccccc12`, the Potency was greater than 11.4 µM in assay [1]; 1 µM (active) in assay [3]; greater than 46 µM in assay [7]; 12.6 µM (active) in assay [9]; 10 µM (active) in assay [10]; 4.47 µM (active) in assay [11]. Besides, the activity change, negative = inhibition in assay [2] was -17.9%; in assay [4], -5.69%. The activity, negative = inhibition in [5] was -25.3%. Also, the Potency entry in [8], in assay [15], in [12], in [16] and in assay [17] was “inactive” each time. In assay [13], the result was inactive.

Regarding `Cn1cc(-c2nc3cnc(Oc4ccccc4)nc3n(Cc3cccs3)c2=O)c2ccccc21`, the Potency is greater than 11.4 µM in assay [1], 3.16 µM (active) in assay [3], greater than 9.22 µM in [6] and greater than 46 µM in assay [7]. For the same compound, the results for the activity change, negative = inhibition in [2] and in [4] were 7.68% and 23.5%, respectively. In assay [5], the activity, negative = inhibition is 11%. In addition, the Potency result in assay [8], in assay [14], in [9], in assay [10], in assay [11] and in assay [12] was “inactive” throughout. In addition, the result in assay [13] was inactive.

With `COc1c(O)cc2oc3cc(O)c(CC=C(C)C)c(O)c3c(=O)c2c1CC=C(C)C`, the Potency in assay [3] is 31.6 µM (active); in assay [7] it was greater than 20.6 µM; in assay [18] it was 5.01 µM (active); in [20], 10 µM (active). For the same compound, the Potency entry in assay [8], in assay [14], in assay [19] and in assay [15] was “inactive” throughout. Besides, in assay [13], the result was inactive.
